# Experimental data as given in PubChem BioAssay (Tox21).
# Values joined by “and” are separate entries in the source; they are usually repeats but may differ in a detail not shown here. Equal entries are not always repeated. Active and inactive are the calls of the source. Entries that show only a call come without a potency. Unless noted, calls follow the shape of the dose curve; as a rule, active = well fitted curve in the direction sought with a large enough effect in the repeat runs; inconclusive = weak or mixed curves; inactive = no such curve, though single readings can be large; an effect the other way counts as inactive or inconclusive.
# Assays:
# [1] = qHTS assay to identify small molecule antagonists of the thyroid receptor (TR) signaling pathway (AID 743065); also: nearly all actives have a fitted effect of over 55% in size; also: potency is read from the fitted curve at half-maximal effect
# Outline: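 GH3.TRE-Luc rat pituitary cells carrying two TR response elements driving luciferase were plated for 4 h, given compound plus 1 nM T3 (final), and incubated 23.5 h at 37 C. ONE-Glo luminescence measured reporter inhibition; CellTiter-Fluor fluorescence tracked cytotoxicity.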
# [2] = tested on: thyroid hormone receptor (rat, GH3 cells); assay: qHTS assay to identify small molecule agonists of the thyroid receptor (TR) signaling pathway (AID 743066; calls by dose curve)
# [3] = target: Estrogen receptor (Homo sapiens) (UniProt P03372); assay: qHTS assay to identify small molecule antagonists of the estrogen receptor alpha (ER-alpha) signaling pathway (AID 743069; active = well fitted curve in the direction sought with a large enough effect in the signal ratio in the repeat runs, not every such curve was filed as active; inconclusive = weak or mixed curves, or effect the other way; inactive = no such curve, though single readings can be large or run the other way; the % refers to the signal ratio; also: potency is read from the fitted curve at half-maximal effect)
# Outline: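 HEK293 cells stably carrying an ER-alpha-UAS-bla beta-lactamase reporter were pre-cultured overnight in 2% charcoal-stripped FBS medium. Test compounds in DMSO were added together with 17beta-estradiol for 18 hr at 37C. Read-out was fluorescence after 2 hr with LiveBLAzer B/G FRET substrate at room temperature.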
# [4] = qHTS assay to identify small molecule antagonists of the estrogen receptor alpha (ER-alpha) signaling pathway - cell viability counter screen (AID 743074; calls by dose curve; also: nearly all actives have a fitted effect of over 45% in size)
# [5] = target: Estrogen receptor (Homo sapiens) (UniProt P03372); assay: qHTS assay to identify small molecule agonists of the estrogen receptor alpha (ER-alpha) signaling pathway (AID 743075; calls by dose curve)
# [6] = target: Estrogen receptor (Homo sapiens) (UniProt P03372); assay: qHTS assay to identify small molecule agonists of the estrogen receptor alpha (ER-alpha) signaling pathway using the BG1 cell line (AID 743079); also: nearly all actives have a fitted effect of over 20% in size; also: potency is read from the fitted curve at half-maximal effect
# [7] = qHTS assay to identify small molecule antagonists of the estrogen receptor alpha (ER-alpha) signaling pathway using the BG1 cell line (AID 743080; calls by dose curve;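 also: BG1 cells stimulated with 17beta-estradiol alongside compound; nearly all actives have a fitted effect of over 25% in size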; also: potency is read from the fitted curve at half-maximal effect)
# Outline: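 BG1-Luc-4E2 cells (endogenous full-length ER-alpha, 4xERE luciferase) hormone-starved 5 days in charcoal-stripped FBS, plated 4,000/well for 24 h, then compound plus 17beta-estradiol for 21.5 h at 37 C; ONE-Glo luminescence read.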
# [8] = qHTS assay to identify small molecule antagonists of the estrogen receptor alpha (ER-alpha) signaling pathway using the BG1 cell line - cell viability counter screen (AID 743081);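 also: compound given together with 17beta-estradiol as the ER stimulus; series mostly up to about 70 µM; nearly all actives have a fitted effect of over 45% in size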
# [9] = target: Aromatase (Homo sapiens) (UniProt P11511); assay: qHTS assay to identify aromatase inhibitors (AID 743083); also: nearly all actives have a fitted effect of over 55% in size; also: potency is read from the fitted curve at half-maximal effect
# [10] = qHTS assay to identify aromatase inhibitors - cell viability counter screen (AID 743084);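 also: cells stimulated with testosterone during compound exposure; nearly all actives have a fitted effect of over 55% in size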
# Aromatase (Homo sapiens), sequence (P11511 whole entry, looked up): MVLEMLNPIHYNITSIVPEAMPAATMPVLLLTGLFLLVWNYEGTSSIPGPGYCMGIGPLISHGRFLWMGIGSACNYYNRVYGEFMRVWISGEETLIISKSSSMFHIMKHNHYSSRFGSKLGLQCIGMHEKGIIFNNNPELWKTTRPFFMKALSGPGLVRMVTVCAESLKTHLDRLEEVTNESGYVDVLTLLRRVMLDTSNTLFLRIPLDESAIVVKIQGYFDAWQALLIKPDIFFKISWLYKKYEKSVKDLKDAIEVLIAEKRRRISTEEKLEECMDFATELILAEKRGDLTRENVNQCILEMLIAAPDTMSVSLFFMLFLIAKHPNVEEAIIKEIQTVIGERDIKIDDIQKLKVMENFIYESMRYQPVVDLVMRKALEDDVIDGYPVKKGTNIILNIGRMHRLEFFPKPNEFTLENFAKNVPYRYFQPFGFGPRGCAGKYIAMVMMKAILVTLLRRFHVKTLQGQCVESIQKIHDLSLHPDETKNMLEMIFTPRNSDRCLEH
# Estrogen receptor (Homo sapiens), sequence (P03372 whole entry, looked up): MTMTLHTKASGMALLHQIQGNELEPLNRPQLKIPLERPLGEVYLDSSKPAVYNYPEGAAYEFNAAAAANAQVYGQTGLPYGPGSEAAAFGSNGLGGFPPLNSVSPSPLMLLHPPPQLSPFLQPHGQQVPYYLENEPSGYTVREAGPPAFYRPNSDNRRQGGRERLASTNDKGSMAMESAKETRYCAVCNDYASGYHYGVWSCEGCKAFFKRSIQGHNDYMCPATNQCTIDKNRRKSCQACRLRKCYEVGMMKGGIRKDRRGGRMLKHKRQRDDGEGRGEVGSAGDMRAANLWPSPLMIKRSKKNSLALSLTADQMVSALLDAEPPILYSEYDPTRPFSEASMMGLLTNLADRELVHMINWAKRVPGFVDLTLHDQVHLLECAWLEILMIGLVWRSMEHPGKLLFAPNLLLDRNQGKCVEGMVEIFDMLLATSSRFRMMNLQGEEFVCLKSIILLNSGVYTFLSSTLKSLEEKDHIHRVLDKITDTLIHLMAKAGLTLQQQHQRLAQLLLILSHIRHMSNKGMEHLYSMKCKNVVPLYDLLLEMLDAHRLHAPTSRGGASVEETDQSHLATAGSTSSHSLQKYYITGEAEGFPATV
SMILES,Potency [1],Potency [2],Potency [3],Potency [4],Potency [5],Potency [6],Potency [7],Potency [8],Potency [9],Potency [10]
CCCC[N+]1(C)[C@@H]2CC(OC(=O)[C@H](CO)c3ccccc3)C[C@H]1[C@@H]1O[C@@H]12 (stereo partly drawn),inactive,inactive,inactive,inactive,inactive,inactive,inactive,inactive,inactive,inactive
CCSCc1ccccc1OC(=O)NC,inactive,inactive,inactive,inactive,inactive,inactive,inactive,inactive,inactive,inactive
CC(C)C1(C)N=C(c2ncccc2C(=O)O)NC1=O (stereo not drawn),inactive,inactive,inactive,inactive,inactive,inactive,inactive,inactive,inactive,inactive
CON(C)C(=O)Nc1ccc(Cl)cc1,inactive,inactive,inactive,inactive,inactive,inactive,inactive,inactive,inactive,inactive
CCNC(=O)NC(=O)/C(C#N)=N/OC,inactive,inactive,inactive,inactive,inactive,inactive,inactive,inactive,inactive,inactive
SCc1ccccc1,inactive,inactive,inactive,inactive,inactive,62.9 µM (active),inactive,inactive,inactive,inactive
CCOP(=O)(O)C(N)=O,inactive,inactive,inactive,inactive,inactive,inactive,inactive,inactive,inactive,inactive
CN1CC[C@]23c4c5ccc(O)c4O[C@H]2[C@@H](O)CC[C@H]3[C@H]1C5,inactive,inactive,inactive,inactive,inactive,inactive,inactive,inactive,inactive,inactive
COC(=O)C1(O)c2ccccc2-c2ccccc21,inactive,inactive,inactive,inactive,inactive,inactive,inactive,inactive,inactive,inactive
c1ccc2c(c1)sc1ccccc12,inactive,inactive,inactive,inactive,inactive,inactive,inactive,inactive,inactive,inactive
O=P(OCC(Br)CBr)(OCC(Br)CBr)OCC(Br)CBr (stereo not drawn),27.7 µM (active) and 23.1 µM (active),inactive,62.5 µM [inconclusive] (active) and 46.5 µM [inconclusive] (active),inactive,inactive,inactive,inactive,inactive,61.9 µM (active),inactive
CCC(C)Cl (stereo not drawn),inactive,inactive,inactive,inactive,inactive,inactive,inactive,inactive,inactive,inactive
C1CS1,inactive,inactive,inactive,inactive,inactive,inactive,inactive,inactive,inactive,inactive
Cc1nc(N(C)C)nc(OC(=O)N(C)C)c1C,inactive,inactive,inactive,inactive,inactive,inactive,inactive,inactive,inactive,inactive
CCCCC1C(=O)NC(=O)N(C2CCCCC2)C1=O (stereo not drawn),inactive,inactive,inactive,inactive,inactive,inactive,inactive,inactive,inactive,inactive
CCCC1CCCCN1 (stereo not drawn),inactive,inactive,inactive,inactive,inactive,inactive,inactive,inactive,inactive,inactive
COCc1cnc(C2=NC(C)(C(C)C)C(=O)N2)c(C(=O)O)c1 (stereo not drawn),inactive,inactive,inactive,inactive,inactive,inactive,inactive,inactive,inactive,inactive
Nc1c(Br)cc(Br)c2c1C(=O)c1ccccc1C2=O,inactive,inactive,inactive,inactive,inactive,inactive,inactive,inactive,inactive,inactive
CC(C)(C)c1ccc(CCOc2ncnc3ccccc23)cc1,inactive,inactive,inactive,inactive,inactive,inactive,inactive,inactive,inactive,inactive
CCCSP(=S)(OCC)Oc1ccc(SC)cc1 (stereo not drawn),inactive,inactive,inactive,inactive,inactive,inactive,inactive,inactive,inactive,inactive
O=C(O)C(F)(F)C(F)(F)C(F)(F)C(F)(F)C(F)(F)F,inactive,inactive,inactive,inactive,inactive,inactive,inactive,inactive,inactive,–
C=CCOCC1CO1 (stereo not drawn),inactive,inactive,inactive,inactive,inactive,inactive,inactive,inactive,inactive,inactive
Cc1ccc2c(C)cccc2c1,inactive,inactive,inactive,inactive,inactive,inactive,inactive,inactive,inactive,inactive
CC(C)c1ccc(OP(=O)(Oc2ccc(C(C)C)cc2)Oc2ccc(C(C)C)cc2)cc1,54.9 µM (active) and 54.5 µM (active) and 30.6 µM (active),inactive,inactive,inactive,inactive,2.75 µM (active) and 6.85 µM (active),inactive,inactive,inactive,inactive

SMILES,Potency [1],Potency [2],Potency [3],Potency [4],Potency [5],Potency [6],Potency [7],Potency [8],Potency [9],Potency [10]
CCOP(=S)(S)OCC,inactive,inactive,inactive,inactive,inactive,inactive,inactive,inactive,inactive,inactive
CCN(C(C)=O)c1cccc(-c2ccnc3c(C#N)cnn23)c1,inactive,inactive,inactive,inactive,inactive,inactive,inactive,inactive,inactive,inactive
FC(Cl)(Cl)C(F)(Cl)Cl,inactive,inactive,inactive,inactive,inactive,inactive,inactive,inactive,inactive,inactive
OCCSSCCO,inactive,inactive,inactive,inactive,inactive,inactive,inactive,inactive,inactive,inactive
CCCCC(CC)CO[N+](=O)[O-] (stereo not drawn),inactive,inactive,inactive,inactive,inactive,inactive,inactive,inactive,inactive,inactive
CCC(C)(C)O,inactive,inactive,inactive,inactive,inactive,inactive,inactive,inactive,inactive,inactive
CCC1(CC)C(=O)NC(=O)NC1=O,inactive,inactive,inactive,inactive,inactive,inactive,inactive,inactive,inactive,inactive
CCCBr,inactive,inactive,inactive,inactive,inactive,inactive,inactive,inactive,inactive,inactive
CCOC(=O)NC(O)C(Cl)(Cl)Cl (stereo not drawn),inactive,inactive,inactive,inactive,inactive,inactive,inactive,inactive,inactive,inactive
C=CC(=O)OCC,inactive,inactive,inactive,inactive,inactive,inactive,inactive,inactive,inactive,inactive
CCCC[N+](CCCC)(CCCC)CCCC,inactive,inactive,inactive,inactive,inactive,inactive,inactive,inactive,inactive,inactive
C=C(Cl)Cl,inactive,inactive,inactive,inactive,inactive,inactive,inactive,inactive,inactive,inactive
CC(C)(C)NCC(O)c1ccccc1Cl (stereo not drawn),inactive,inactive,inactive,inactive,inactive,inactive,inactive,inactive,inactive,inactive
C=CCOC(=O)C(C)(C)OC(=O)c1cc(-n2c(=O)cc(C(F)(F)F)n(C)c2=O)ccc1Cl,inactive,inactive,inactive,inactive,inactive,inactive,26.8 µM (active),inactive,inactive,inactive
CCCN(CCC)c1c([N+](=O)[O-])cc(C(C)C)cc1[N+](=O)[O-],61.1 µM (active),inactive,inactive,inactive,inactive,inactive,inactive,inactive,inactive,inactive
CC(Cc1ccccc1)NCc1ccccc1Cl (stereo not drawn),inactive,inactive,inactive,inactive,inactive,26.6 µM (active),–,inactive,inactive,inactive
NC(=O)CF,inactive,inactive,inactive,inactive,inactive,inactive,inactive,inactive,inactive,inactive
O=C(Cc1ccccc1)OCCc1ccccc1,inactive,inactive,inactive,inactive,inactive,inactive,inactive,inactive,inactive,inactive
CCCCCBr,inactive,inactive,inactive,inactive,inactive,inactive,inactive,inactive,inactive,inactive
COc1ccc(C(O)(c2cncnc2)C2CC2)cc1 (stereo not drawn),inactive,inactive,inactive,inactive,inactive,inactive,inactive,inactive,inactive,inactive
C[N+](C)(C)CC1CO1 (stereo not drawn),inactive,inactive,inactive,inactive,inactive,inactive,inactive,inactive,inactive,inactive
C[C@H]1O[C@H](OC2[C@@H](O)[C@@H](O)C(O)[C@H](O)[C@H]2O)[C@@H](N)C[C@@H]1N=C(N)C(=O)O (stereo partly drawn),inactive,inactive,inactive,inactive,inactive,inactive,inactive,inactive,inactive,inactive
O=C([O-])c1ccccn1.O=C([O-])c1ccccn1.O=C([O-])c1ccccn1.[Cr+3],inactive,inactive,inactive,inactive,inactive,inactive,inactive,inactive,inactive,inactive
N#CC(C#N)=C(C#N)C#N,inactive,inactive,inactive,inactive,inactive,inactive,inactive,inactive,inactive,inactive
